Experimental data: ChEMBL document CHEMBL4513216, “Probing the Open Global Health Chemical Diversity Library for Multistage-Active Starting Points for Next-Generation Antimalarials” (ACS Infect Dis, 2020)
About 8,600 (12%) of roughly 69,000 compounds showed an effect of 50% or more. The list comes from a sample in which strong results are over-represented; it also holds similar structures and randomly drawn compounds.

The molecules below were run on Plasmodium berghei (assay: Screen against P. berghei liver stage (PbLuc), transformed with Luciferase, at 10uM). Conditions: tested at 10 uM.
Format: functional, HepG2

Row | SMILES | INHIBITION
1 | O=C(c1ccncc1)N1CCCC2(COCCN(c3ccccc3)C2)C1 (configuration not stated) | -6.82%
2 | Cc1ccc(-c2cc(C(=O)NCCN3CCCS3(=O)=O)[nH]n2)cc1 | -8.15%
3 | COc1ccccc1CCN1CCCC(CN(C)Cc2c[nH]c(C)n2)C1 (configuration not stated) | 85.7%
4 | O=C1CCSCC(C(=O)NCc2nc(-c3ccccc3)no2)N1 (configuration not stated) | 14.3%
5 | O=C(NCCN1CCOCC1)c1cnc(Cc2ccc(F)cc2)s1 | 63.7%
6 | CN(C)CCN1CCC2(CCCN(C(=O)C3CCC3)C2)CC1 | 33%
7 | c1cnc(OCc2nnc3n2CCN(CC2CCOCC2)C3)nc1 | 6.66%
8 | CCc1c(C)nc2n(c1=O)CC(C(=O)NCc1cccs1)CS2 (configuration not stated) | 35.8%
9 | Cc1ccc(S(=O)(=O)NC(=O)CCOCC(C)C)s1 | 55.9%
10 | Cc1occc1C(=O)N1Cc2nccn2CC(CN(C)C)C1 (configuration not stated) | 44.8%
11 | O=C(CC1CC1)NC1CCc2c(ccc(=O)n2CC2CC2)C1 (configuration not stated) | -5.63%
12 | Cc1cc(-c2cnc(NC3CC3)nc2-c2ccoc2)on1 | 3.91%
13 | CN1CCC2(CCN(S(=O)(=O)c3ccc(-c4cnco4)s3)CC2)C1 | 28.4%
14 | Cc1cc(F)ccc1NS(=O)(=O)c1cc2c(c(C(=O)O)c1)OCCO2 | 25.1%
15 | Cc1noc(C)c1CN1CCN(CCN(C)C)c2ncccc2C1 | 23.3%
16 | CNC(=O)CCN(C)c1nc(-c2ccncc2)nc2c1CCNC2 | 35.8%
17 | Cc1nnc(N2C[C@@H](OCCCn3cccn3)[C@H]3OCCC[C@H]32)s1 | 50.1%
18 | Cc1cccc(C2(CNC(C)c3nnc(C)o3)CCCC2)c1 (configuration not stated) | -10.2%
19 | Cc1cnc(N2CCc3c(CNc4ccnc(C)n4)cncc3C2)nc1 | 94.6%
20 | Cc1cnc(NC2CCc3c(ccc(=O)n3C)C2)nc1 (configuration not stated) | -14.3%
21 | Cc1noc(C)c1CN1CCc2nn(C(C)C)c(=O)cc2C1 | 54.4%
22 | CN(CC(=O)N(C)C1CC1)C1CCN(c2ccc(Cl)cc2)CC1 | 29%
23 | CN(CCc1ccccc1)c1cnn(CC(=O)N2CCSCC2)c(=O)c1 | 38.5%

Row | SMILES | INHIBITION
24 | CCOCC(=O)NS(=O)(=O)c1ccc(F)cc1C(F)(F)F | 0.0944%
25 | c1ccc(CCCN2CC(n3cccn3)C2)cc1 | -5.81%
26 | Cc1noc(CNC(=O)C2CSCCC(=O)N2)n1 (configuration not stated) | 61.6%
27 | CCN1C(=O)CC[C@@H]2[C@H]1CCN2S(=O)(=O)Cc1ccc(C)cc1 | 45.2%
28 | CCn1cc(-n2cc3nc(N4CCC(C)CC4)[nH]cc-3c2=O)cn1 | -85.9%
29 | CC(C)c1noc(C2CCN(S(=O)(=O)c3cccs3)CC2)n1 | 17.5%
30 | NC(=O)c1cn[nH]c1C1CCCN1C(=O)c1ccccc1 (configuration not stated) | 6.26%
31 | O=C(Nc1ccccn1)c1csc(NC2CCCC2)n1 | -32.8%
32 | O=C(c1cc(C2CC2)nc2onc(-c3ccccc3)c12)N1CCOCC1 | 51.7%
33 | O=C(CCn1ccc2cc(Br)ccc21)NCc1ccc(C(=O)O)cc1 | 19%
34 | CCC(=O)NCC(=O)NC(C)c1sc(-c2ccccc2F)nc1C (configuration not stated) | -2.94%
35 | COc1ccc(-c2ccnc(C3CCNCC3)c2)cc1 | 29.2%
36 | Cc1cc(Br)c(O)c(C(=O)N2CCC(CN3CCCCCC3)CC2)c1 | 28.1%
37 | NC(CNS(=O)(=O)Cc1cccc2cccnc12)c1ccccc1 (configuration not stated) | 29%
38 | c1cc(CNCC2OCCc3cn(CC4CC4)nc32)cs1 (configuration not stated) | 20.9%
39 | CCOC(=O)[C@]12CCCN(Cc3ccco3)C[C@H]1CN(S(C)(=O)=O)C2 | 6.67%
40 | O=C(N1CCCO1)[C@@]12CCO[C@@H]1CCN(Cc1ccccc1)C2 | -10.4%
41 | Cn1nc(C(=O)NCc2ccc(F)cc2)c2c1CCS(=O)(=O)C2 | 21.7%
42 | COc1cccc(NC(=O)c2cc3c([nH]c2=O)CCCC3=O)c1 | -37.6%
43 | CCS(=O)(=O)N1CCN(Cc2ccncc2)c2nc(C)ccc2C1 | 48.6%
44 | CC(NCC(=O)Nc1ccc(N2CCCCCC2)cc1)c1cccs1 (configuration not stated) | 64.9%
45 | c1cc2c(cc1CN1CC[C@H]3[C@H]1CCN3CC1CC1)OCO2 | 6.27%
46 | COc1ccc(CN2CC(n3cccn3)C2)cc1F | 4.34%

Row | SMILES | INHIBITION
47 | CCC1=NN2C(=N)C(=Cc3cccn3-c3ccc(Br)cc3)C(=O)N=C2S1 | 65.4%
48 | COc1ncc(NCc2ccc(F)cc2)cc1C(N)=O | -5.1%
49 | Cc1cc(=O)[nH]c(=O)n1COCc1ccccc1 | 13.6%
50 | COc1ccc(C)cc1C(C(=O)O)N1CCN(Cc2ccccn2)CC1 (configuration not stated) | 26.7%
51 | Brc1ccc(CNCc2nnc3n2CCC3)s1 | 36.7%
52 | Cc1ccc(CNc2ccccc2SCCC(N)=O)s1 | 39.7%
53 | CCN(CC)c1ccc2ccc(C(=O)N3CCCCO3)cn12 | 68.9%
54 | OCCn1cc(CN2CCN(CCOCC(F)(F)F)CC2)cn1 | 54.9%
55 | CS(=O)(=O)c1cc(C(=O)NS(=O)(=O)Cc2ccc(F)cc2)ccc1Cl | 37.7%
56 | COCC(=O)NCC1CCC(c2nnc(-c3cccnc3)o2)CC1 (configuration not stated) | -8.58%
57 | CC(C)CCNC(=O)c1ccc(-n2cnc3ccccc3c2=O)cc1 | 26.8%
58 | Cc1nc(-c2ccccc2)sc1CNC(=O)c1ccc(=O)n(C)c1 | 39.6%
59 | CCC(=O)Nc1ccc2c(ccn2CC(=O)N(CC)CC)c1 | 8.4%
60 | Cn1cc(CN2CCCC(CCCc3ccccn3)(C(N)=O)C2)cn1 (configuration not stated) | 20.8%
61 | CSCCc1c(-c2ccccc2)ncn1[C@H]1C[C@@H](C(=O)O)N(C)C1 | 19.5%
62 | O=C(NCC1(c2cccs2)CCCCC1)N1CCOC(CO)C1 (configuration not stated) | -39.4%
63 | CCc1ccsc1C(=O)N1CCN(CC(C)O)CC1 (configuration not stated) | -27.8%
64 | Cc1cccnc1C(Cc1ccsc1)NCc1cnc(N(C)C)nc1 (configuration not stated) | -2.495%
65 | CC(C)NC(=O)c1sccc1N(C)S(=O)(=O)c1ccc(Cl)cc1 | 0%
66 | Cn1ccc2c(C(=O)NCCCN3CCCC3)cccc21 | 55.9%
67 | Nc1nccnc1C1CN(C(=O)c2cnccn2)CCO1 (configuration not stated) | -9.32%
